# Among all 5,500 compounds or so, about 2,000 (36%) were called active. Inconclusive results (about 18%) are left out. The list shows a part of the results. Values without a mark were called inactive. Cut-off read from the data, not from the text of the source: active = normalized growth mostly below about 0.91 (no sharp cut-off); inconclusive = no clear call, values can overlap the other calls; inactive = mostly above about 0.92.
# Test: chemical genetic growth profiling, strain panel (AID 1159580);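 note: tested at 20 µM; growth read once vehicle control cultures reached saturation at 30 °C; 1 = growth at the plate median or of vehicle wells; lower values mean less growth of the strain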
# Conditions: S. cerevisiae deletion strains, growth OD
smiles,measurement,setting,value
CC1C(c2ccccc2)N(C)C(c2ccccc2)CC1(O)c1ccc(F)cc1 (stereo unspecified),normalized growth,"locus YAR019C, strain CDC15, stronger effect = lower value",0.988
same,normalized growth,"locus YBL105C, strain PKC1, stronger effect = lower value",0.991
same,normalized growth,"locus YBR135W, strain CKS1, stronger effect = lower value",0.99
same,normalized growth,"locus YBR136W, strain MEC1, stronger effect = lower value",0.994
same,normalized growth,"locus YBR160W, strain CDC28, stronger effect = lower value",0.995
same,normalized growth,"locus YDL017W, strain CDC7, stronger effect = lower value",0.997
same,normalized growth,"locus YDL028C, strain MPS1, stronger effect = lower value",1
same,normalized growth,"locus YDL101C, strain DUN1, stronger effect = lower value",0.986
same,normalized growth,"locus YDL108W, strain KIN28, stronger effect = lower value",1.01
same,normalized growth,"locus YDL132W, strain cdc53, stronger effect = lower value",0.989
same,normalized growth,"locus YDL214C, strain PRR2, stronger effect = lower value",0.976
same,normalized growth,"locus YDR052C, strain DBF4, stronger effect = lower value",0.995
same,normalized growth,"locus YDR054C, strain cdc34, stronger effect = lower value",0.993
same,normalized growth,"locus YDR226W, strain ADK1, stronger effect = lower value",0.992
same,normalized growth,"locus YDR477W, strain SNF1, stronger effect = lower value",0.992
same,normalized growth,"locus YER123W, strain YCK3, stronger effect = lower value",0.934
same,normalized growth,"locus YER133W, strain GLC7, stronger effect = lower value",0.995
same,normalized growth,"locus YFL009W, strain cdc4, stronger effect = lower value",0.989
same,normalized growth,"locus YFL029C, strain CAK1, stronger effect = lower value",0.99
same,normalized growth,"locus YFR003C, strain YPI1, stronger effect = lower value",0.999
same,normalized growth,"locus YFR019W, strain FAB1, stronger effect = lower value",0.996
same,normalized growth,"locus YFR028C, strain CDC14, stronger effect = lower value",0.984
same,normalized growth,"locus YGR040W, strain KSS1, stronger effect = lower value",0.997
same,normalized growth,"locus YGR052W, strain FMP48, stronger effect = lower value",1.11
same,normalized growth,"locus YGR092W, strain DBF2, stronger effect = lower value",0.968
same,normalized growth,"locus YHR030C, strain SLT2, stronger effect = lower value",1.26 [resistant] (active)
same,normalized growth,"locus YHR079C, strain IRE1, stronger effect = lower value",1.14
same,normalized growth,"locus YHR082C, strain KSP1, stronger effect = lower value",1.13
same,normalized growth,"locus YHR205W, strain SCH9, stronger effect = lower value",0.979
same,normalized growth,"locus YIL147C, strain SLN1, stronger effect = lower value",1
same,normalized growth,"locus YJL095W, strain BCK1, stronger effect = lower value",1.1
same,normalized growth,"locus YJL128C, strain PBS2, stronger effect = lower value",0.952
same,normalized growth,"locus YJL157C, strain FAR1, stronger effect = lower value",0.972
same,normalized growth,"locus YJR016C, strain ILV3, stronger effect = lower value",0.989
same,normalized growth,"locus YJR066W, strain TOR1 (second series), stronger effect = lower value",0.983
same,normalized growth,"locus YJR066W, strain TOR1, stronger effect = lower value",1.13
same,normalized growth,"locus YKL048C, strain ELM1, stronger effect = lower value",0.982
same,normalized growth,"locus YKL067W, strain YNK1, stronger effect = lower value",0.98
same,normalized growth,"locus YKL101W, strain HSL1, stronger effect = lower value",0.99
same,normalized growth,"locus YKL193C, strain SDS22, stronger effect = lower value",0.994
same,normalized growth,"locus YKL203C, strain TOR2, stronger effect = lower value",1.06
same,normalized growth,"locus YLR113W, strain HOG1, stronger effect = lower value",1.04
same,normalized growth,"locus YLR133W, strain CKI1, stronger effect = lower value",0.98
same,normalized growth,"locus YLR403W, strain SFP1, stronger effect = lower value",0.99
same,normalized growth,"locus YML070W, strain DAK1, stronger effect = lower value",0.973
same,normalized growth,"locus YMR001C, strain CDC5, stronger effect = lower value",0.982
same,normalized growth,"locus YMR205C, strain PFK2 (second series), stronger effect = lower value",0.989
same,normalized growth,"locus YMR277W, strain FCP1, stronger effect = lower value",0.997
same,normalized growth,"locus YNL006W, strain LST8, stronger effect = lower value",0.977
same,normalized growth,"locus YNL020C, strain ARK1, stronger effect = lower value",0.984
same,normalized growth,"locus YNL161W, strain CBK1, stronger effect = lower value",1
same,normalized growth,"locus YNL183C, strain NPR1, stronger effect = lower value",1.14
same,normalized growth,"locus YNL207W, strain RIO2, stronger effect = lower value",0.999
same,normalized growth,"locus YNL222W, strain SSU72, stronger effect = lower value",0.99
same,normalized growth,"locus YNL307C, strain MCK1 (second series), stronger effect = lower value",0.987
same,normalized growth,"locus YOL078W, strain AVO1, stronger effect = lower value",0.992
same,normalized growth,"locus YOL136C, strain PFK27, stronger effect = lower value",0.99
same,normalized growth,"locus YOR061W, strain CKA2, stronger effect = lower value",0.972
same,normalized growth,"locus YOR119C, strain RIO1, stronger effect = lower value",1.04
same,normalized growth,"locus YOR231W, strain MKK1, stronger effect = lower value",1.1
same,normalized growth,"locus YOR329C, strain SCD5, stronger effect = lower value",0.992
same,normalized growth,"locus YPL031C, strain PHO85, stronger effect = lower value",0.984
same,normalized growth,"locus YPL153C, strain RAD53, stronger effect = lower value",0.983
same,normalized growth,"locus YPL204W, strain HRR25, stronger effect = lower value",1
same,normalized growth,"locus YPL209C, strain IPL1, stronger effect = lower value",1
same,normalized growth,"locus YPL256C, strain CLN2, stronger effect = lower value",1.1
same,normalized growth,"locus YPR025C, strain CCL1, stronger effect = lower value",0.995
same,normalized growth,"locus YPR106W, strain ISR1, stronger effect = lower value",0.999
same,normalized growth,"locus YPR111W, strain DBF20, stronger effect = lower value",0.99
same,normalized growth,"strain NNK1, stronger effect = lower value",0.998
same,normalized growth,"strain TSCII, stronger effect = lower value",0.987

# Source: PubChem BioAssay AID1159580 (chemical genetic matrix, 2015)
